Measured values taken from PubChem BioAssay (EPA / NIEHS).
Several values for one entry are separate records, joined by “and”; a condition that tells them apart may be missing. Identical values can stand only once. The source holds several records for some structures; these can differ, active in one and inactive in another. Activity calls are given as the source filed them. How the source made its calls: active means hit-call score of the fitted dose curve at least 0.9, where 1 is the maximum; inactive means score below 0.9.

Assays:
[1] = read-out: Urokinase-type plasminogen activator receptor (uPAR), PLAUR (gene 5329); test: BSK_BE3C_uPAR: BioMAP Diversity Plus: BE3C Assay for Urokinase-type plasminogen activator receptor (uPAR) Biomarker Activity (AID 2283039); conditions: primary human bronchial epithelial cells; actives raise or lower the signal;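 on outcome: uPAR protein level measured by ELISA on the cells; cells exposed to compound for one day before measurement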
Method in brief: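 Chemically treated human bronchial epithelial cells (lung primary) are assayed for uPAR by ELISA after 24 h, with data fitted in both directions using DMSO as negative control.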

[2] = read-out: Interleukin-6 (IL6), IL6 (gene 3569); test: BSK_CASM3C_IL6: BioMAP Diversity Plus: CASM3C Assay for Interleukin-6 (IL6) Biomarker Activity for (AID 2283040); conditions: primary human coronary artery smooth muscle cells; actives raise or lower the signal
[3] = read-out: Tissue plasminogen activator (tPA), PLAT (gene 5327); test: BSK_BE3C_tPA: BioMAP Diversity Plus: BE3C Assay for Tissue plasminogen activator (tPA) Biomarker Activity (AID 2283041); conditions: primary human bronchial epithelial cells; actives raise or lower the signal;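 on outcome: tPA level quantified by ELISA one day after compound addition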
Method in brief: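 Using human lung primary bronchial epithelial cells, tPA was measured by ELISA 24 h after dosing; data fitted relative to DMSO.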

[4] = read-out: Interleukin-8 (IL8), CXCL8 (gene 3576); test: BSK_CASM3C_IL8: BioMAP Diversity Plus: CASM3C Assay for Interleukin-8 (IL8) Biomarker Activity (AID 2283042); conditions: primary human coronary artery smooth muscle cells; actives raise or lower the signal;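 further: IL-8 protein level quantified by ELISA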
[5] = read-out: Human Leukocyte Antigen - DR isotype (HLADR), HLA-DRA (gene 3122); test: BSK_CASM3C_HLADR: BioMAP Diversity Plus: CASM3C Assay for Human Leukocyte Antigen - DR isotype (HLADR) Biomarker Activity (AID 2283043); conditions: primary human coronary artery smooth muscle cells; actives raise or lower the signal;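 further: cell-surface HLA-DR protein level quantified by ELISA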
[6] = read-out: Macrophage colony-stimulating factor (MCSF), CSF1 (gene 1435); test: BSK_CASM3C_MCSF: BioMAP Diversity Plus: CASM3C Assay for Macrophage colony-stimulating factor (MCSF) Biomarker Activity (AID 2283044); conditions: primary human coronary artery smooth muscle cells; actives raise or lower the signal;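 further: M-CSF protein amount quantified by ELISA after 24 h exposure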
[7] = read-out: Low-density lipoprotein receptor (LDLR), LDLR (gene 3949); test: BSK_CASM3C_LDLR: BioMAP Diversity Plus: CASM3C Assay for Low-density lipoprotein receptor (LDLR) Biomarker Activity (AID 2283045); conditions: primary human coronary artery smooth muscle cells; actives raise or lower the signal;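 further: LDLR protein level on the cell surface quantified by ELISA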
[8] = read-out: Monocyte Chemoattractant Protein-1 (MCP1), CCL2 (gene 6347); test: BSK_CASM3C_MCP1: BioMAP Diversity Plus: CASM3C Assay for Monocyte Chemoattractant Protein-1 (MCP1) Biomarker Activity (AID 2283046); conditions: primary human coronary artery smooth muscle cells; actives raise or lower the signal;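 further: MCP-1 level quantified by ELISA 24 h after dosing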
[9] = BSK_CASM3C_Proliferation: Cell Proliferation Assessment in the BioMAP Diversity Plus: CASM3C Assay (AID 2283047); conditions: primary human coronary artery smooth muscle cells;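 further: sulforhodamine B total protein stain as relative cell number at 560 nm; sub-confluent cells exposed 48 h before staining; fitted both ways against DMSO so gain or loss of cell number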
[10] = read-out: Monokine induced gamma interferon (MIG), CXCL9 (gene 4283); test: BSK_CASM3C_MIG: BioMAP Diversity Plus: CASM3C Assay for Monokine induced gamma interferon (MIG) Biomarker Activity (AID 2283048); conditions: primary human coronary artery smooth muscle cells; actives raise or lower the signal;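 further: MIG protein level measured by ELISA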

Structure (SMILES)	outcome [1]	outcome [2]	outcome [3]	outcome [4]	outcome [5]	outcome [6]	outcome [7]	outcome [8]	outcome [9]	outcome [10]	AC50 [8]	AC50 [6]	AC50 [9]	AC50 [5]	AC50 [10]	AC50 [1]	AC50 [2]	AC50 [3]	AC50 [4]	AC50 [7]
O=C(O)C1C(C(=O)O)C2(Cl)C(Cl)=C(Cl)C1(Cl)C2(Cl)Cl (stereo not drawn)	inactive	inactive	inactive	inactive	inactive	inactive	inactive	inactive	inactive	inactive	–	–	–	–	–	–	–	–	–	–
Nc1cc2c3c(c1)C(c1ccccc1)=N[C@@H](NC(=O)c1cccnc1)C(=O)N3CC2	inactive	inactive	inactive	inactive	inactive	inactive	inactive	inactive	inactive	inactive	–	–	–	–	–	–	–	–	–	–
O=C(O)C=CC(F)(C(F)(F)F)C(F)(F)F	inactive	inactive	inactive	inactive	inactive	inactive	inactive	inactive	inactive	inactive	–	–	–	–	–	–	–	–	–	–
Nc1ccc2ccccc2c1	inactive	inactive	inactive	inactive	inactive	inactive	inactive	inactive	inactive	inactive	–	–	–	–	–	–	–	–	–	–
[N-]=[N+]=[N-]	inactive	inactive	inactive	inactive	inactive	inactive	inactive	inactive	inactive	inactive	–	–	–	–	–	–	–	–	–	–
CCOP(=S)(OCC)SCS(=O)(=O)CC	inactive	inactive	inactive	inactive	inactive	inactive	inactive	inactive	inactive	inactive	–	–	–	–	–	–	–	–	–	–
CCOP(=S)(OCC)SCSc1ccc(Cl)cc1	inactive	inactive	inactive	inactive	inactive	inactive	inactive	–	inactive	inactive	0.272 µM (active)	–	–	–	–	–	–	–	–	–
O=C(O)C(F)(OC(F)(F)C(F)(F)C(F)(F)F)C(F)(F)F (stereo not drawn)	inactive	inactive	inactive	inactive	inactive	inactive	inactive	inactive	inactive	inactive	–	0.218 µM (active)	5.17 µM (active)	–	–	–	–	–	–	–
CC(C)(C)OOC(C)(C)C	inactive	inactive	inactive	inactive	inactive	inactive	inactive	inactive	inactive	inactive	–	–	–	–	–	–	–	–	–	–
OCC(F)(F)OC(F)(F)C(F)(F)OC(F)(F)C(F)(F)OC(F)(F)CO	inactive	inactive	inactive	inactive	inactive	inactive	inactive	inactive	inactive	inactive	–	–	47.2 µM (active)	–	–	–	–	–	–	–
OCC(F)(F)OC(F)(F)C(F)(F)OC(F)(F)C(F)(F)OC(F)(F)F	inactive	inactive	inactive	inactive	inactive	inactive	inactive	inactive	–	inactive	47.3 µM (active)	17.5 µM (active)	18.7 µM (active) and 28.5 µM (active)	48.6 µM (active)	30 µM (active)	–	–	–	–	–
C=CC(=O)OCC(CC)(COC(=O)C=C)COC(=O)C=C	–	–	–	–	–	–	inactive	–	–	–	2.54 µM (active)	1.98 µM (active)	2.84 µM (active)	1.46 µM (active)	2.82 µM (active)	7.24 µM (active)	2.11 µM (active)	5.46 µM (active)	6.3 µM (active)	–
C=CC(=O)OCC(F)(F)C(F)F	inactive	inactive	inactive	inactive	–	–	inactive	inactive	–	–	–	30 µM (active) and 18.2 µM (active)	30 µM (active)	36.3 µM (active) and 38.8 µM (active)	30 µM (active) and 16.9 µM (active)	–	22.9 µM (active)	14.9 µM (active)	–	–
CCC(C)(C)c1ccc(O)cc1	inactive	inactive	inactive	inactive	inactive	inactive	inactive	inactive	inactive	inactive	–	–	–	–	–	–	–	–	–	–
CCCCC(CC)COP(=O)(Oc1ccccc1)Oc1ccccc1 (stereo not drawn)	inactive	inactive	–	inactive	inactive	inactive	inactive	inactive	inactive	inactive	–	–	–	–	–	–	–	3.09 µM (active)	–	–
O=C(O)C(F)(F)OC(F)(F)C(F)(F)OC(F)(F)C(=O)O	inactive	inactive	inactive	inactive	inactive	inactive	inactive	inactive	inactive	inactive	–	–	–	–	–	–	–	–	–	–
O=C(O)C(F)(F)C(F)(F)C(=O)O	inactive	inactive	inactive	inactive	inactive	inactive	inactive	inactive	inactive	inactive	–	–	–	–	–	–	–	–	–	–
Nc1ccc([N+](=O)[O-])cc1Cl	inactive	inactive	inactive	inactive	inactive	inactive	inactive	inactive	inactive	inactive	–	–	–	–	–	–	–	–	–	–
CCCCC(CC)COC(=O)c1c(Br)c(Br)c(Br)c(Br)c1C(=O)OCC(CC)CCCC (stereo not drawn)	inactive	inactive	inactive	inactive	inactive	inactive	inactive	inactive	inactive	inactive	–	–	–	–	–	–	–	–	–	–
O=P1(N(CCCl)CCCl)NCCCO1 (stereo not drawn)	inactive	inactive	inactive	inactive	inactive	inactive	inactive	inactive	inactive	inactive	–	–	–	–	–	–	–	–	–	–
c1nc[nH]n1	inactive	inactive	inactive	inactive	inactive	inactive	inactive	inactive	inactive	inactive	–	–	–	–	–	–	–	–	–	–

Structure (SMILES)	outcome [1]	outcome [2]	outcome [3]	outcome [4]	outcome [5]	outcome [6]	outcome [7]	outcome [8]	outcome [9]	outcome [10]	AC50 [8]	AC50 [6]	AC50 [9]	AC50 [5]	AC50 [10]	AC50 [1]	AC50 [2]	AC50 [3]	AC50 [4]	AC50 [7]
O=C(O)C(F)(F)OC(F)(F)C(F)(F)OC(F)(F)F	inactive	inactive	inactive	inactive	inactive	inactive	inactive	inactive	inactive	inactive	1.03 µM (active)	–	–	–	1.17 µM (active)	–	–	–	–	–
CCOS(=O)(=O)OCC	inactive	inactive	inactive	inactive	inactive	inactive	inactive	inactive	inactive	inactive	–	–	–	–	–	–	–	–	–	–
CCOP(=S)(OCC)SCSCC	inactive	inactive	inactive	inactive	inactive	inactive	inactive	inactive	inactive	inactive	–	–	–	–	–	–	–	–	–	–
Cc1cccc(N)c1	inactive	inactive	inactive	inactive	inactive	inactive	inactive	inactive	inactive	inactive	–	–	–	–	–	–	–	–	–	–
CCCCN(CCCC)SN(C)C(=O)Oc1cccc2c1OC(C)(C)C2	inactive	inactive	inactive	inactive	–	–	–	inactive	–	inactive	–	11.4 µM (active)	27.1 µM (active)	29.1 µM (active)	–	–	–	–	–	36.6 µM (active)
COP(=O)(CCC(=O)NCO)OC	inactive	inactive	inactive	inactive	inactive	inactive	inactive	inactive	inactive	inactive	–	–	–	0.3 µM (active)	–	–	1.56 µM (active)	–	–	–
CCC1(c2ccccc2)C(=O)N=C(O)NC1=O (stereo not drawn)	inactive	inactive	inactive	inactive	inactive	inactive	inactive	inactive	inactive	inactive	–	–	–	–	–	–	–	–	–	–
CCOP(=S)(NC(C)C)Oc1ccccc1C(=O)OC(C)C (stereo not drawn)	inactive	inactive	inactive	inactive	inactive	inactive	inactive	inactive	inactive	inactive	–	–	–	–	–	–	–	–	–	–
COP(=O)(O)OC	inactive	inactive	inactive	inactive	inactive	inactive	inactive	inactive	inactive	inactive	–	–	–	–	–	–	–	–	–	–
N#Cc1c(-c2ccc(Cl)cc2)[nH]c(C(F)(F)F)c1Br	–	–	inactive	–	–	–	–	–	–	–	0.0939 µM (active)	20 µM (active)	0.779 µM (active)	0.36 µM (active)	11.5 µM (active)	0.656 µM (active)	1.18 µM (active)	–	0.277 µM (active)	20 µM (active)
NC(=O)C(F)(F)C(F)(F)F	inactive	inactive	inactive	inactive	inactive	inactive	inactive	inactive	inactive	inactive	–	–	–	–	–	–	–	–	–	–
OCC(F)(F)OC(F)(F)C(F)(F)OC(F)(F)CO	inactive	inactive	inactive	inactive	inactive	inactive	inactive	inactive	inactive	inactive	–	–	–	–	–	–	–	–	–	–
c1ccc(OP(Oc2ccccc2)Oc2ccccc2)cc1	inactive	inactive	inactive	inactive	inactive	inactive	inactive	inactive	inactive	inactive	–	–	–	–	–	–	–	–	–	–
c1ccc2c(c1)sc1ccccc12	inactive	inactive	inactive	inactive	inactive	inactive	inactive	inactive	inactive	inactive	–	–	–	–	–	–	–	–	–	–
CN(C)C(=O)Cl	inactive	inactive	inactive	inactive	inactive	inactive	inactive	inactive	inactive	inactive	–	–	–	–	–	–	–	–	–	–
c1cc2c3c(cccc3c1)CC2	inactive	inactive	inactive	inactive	inactive	inactive	inactive	inactive	inactive	inactive	–	–	–	–	–	–	–	–	–	–
CCOP(=S)(OCC)SCn1nnc2ccccc2c1=O	inactive	inactive	inactive	inactive	inactive	inactive	–	inactive	–	inactive	–	–	20 µM (active)	–	–	–	–	–	–	32.3 µM (active)
CCOc1ccc(C(C)(C)COCc2cccc(Oc3ccccc3)c2)cc1	inactive	inactive	–	inactive	inactive	inactive	inactive	inactive	inactive	inactive	–	–	–	–	–	–	–	0.668 µM (active)	–	–
CC(Cc1ccc(OCC(=O)O)cc1)NCC(O)c1csc(C(F)(F)F)n1 (stereo not drawn)	inactive	inactive	inactive	inactive	inactive	inactive	inactive	inactive	inactive	inactive	–	–	–	–	–	–	–	–	–	–
Cc1ccc(N)cc1N	inactive	inactive	inactive	inactive	inactive	inactive	inactive	inactive	inactive	inactive	–	–	–	–	–	–	–	–	–	–
